Source: PubChem BioAssay (Tox21)
Values joined by “and” are separate entries in the source; they are usually repeats but may differ in a detail not shown here. Equal values may be shown once. Results filed as inconclusive are left out. Active and inactive are the calls of the source. Unless noted, calls come from the whole dose curve; as a rule, active = well fitted curve in the direction sought with a large enough effect in the repeat runs; inconclusive = weak or mixed curves; inactive = no such curve, though single readings can be large; an effect the other way counts as inactive or inconclusive.

Assays:
[1] = qHTS assay for small molecules that induce genotoxicity in human embryonic kidney cells expressing luciferase-tagged ATAD5 (AID 651632); note: nearly all actives have a fitted effect of over 15% in size; note: potency is the fitted concentration of half-maximal effect
How it was run: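 Test compounds were delivered by pin tool onto HEK293T reporter cells (2,000/well) expressing ATAD5 fused to luciferase. After 16 hr at 37C, 5% CO2, Amplite was added for 30 min at room temperature and luminescence was measured.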

[2] = qHTS assay for small molecule agonists of the p53 signaling pathway - cell viability (AID 651633; calls by dose curve; note: nearly all actives have a fitted effect of over 30% in size; note: potency is the fitted concentration of half-maximal effect)
How it was run: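 p53RE-bla cells were treated with compound for 16 hours at 37 C. Cytotoxicity was then measured as CellTiter-Glo luminescence after 30 min at room temperature.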

[3] = qHTS assay for small molecules that induce genotoxicity in human embryonic kidney cells expressing luciferase-tagged ATAD5 - cell viability (AID 651634; calls by dose curve; note: nearly all actives have a fitted effect of over 25% in size; note: potency is the fitted concentration of half-maximal effect)
How it was run: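 Quantitative high-throughput format. HEK293T cells expressing ATAD5 fused to luciferase were plated at 2,000 cells/well and treated 15.5 hr with compound versus DMSO. Viability was determined by fluorescent live-cell protease substrate, 30 min at 37C.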

[4] = qHTS assay for small molecule disruptors of the mitochondrial membrane potential - cell viability (AID 720634; calls by dose curve; note: nearly all actives have a fitted effect of over 20% in size; note: potency is the fitted concentration of half-maximal effect)
How it was run: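 Same-well counter-screen: following the MMP dye addition, CellTiter-Glo was added to 1 hr compound-treated HepG2 cells and luminescence read after 30 min at room temperature.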

[5] = qHTS assay for small molecule disruptors of the mitochondrial membrane potential (AID 720635); note: potency is the fitted concentration of half-maximal effect
How it was run: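 HepG2 cells exposed to compound 1 hr at 37C, then Mito-MPS dye 30 min. Ratio read of aggregate (540/590 nm) versus monomer (490/535 nm) fluorescence.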

[6] = qHTS assay to test for compound auto fluorescence at 590 nm (red) in HepG2 cells (AID 720674)
How it was run: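 HepG2 cells, 2,000 per well in MEM with 10% FBS, attached overnight at 37 C, then got 23 nL compound or DMSO. After 1 hr at 37 C, 5% CO2, red fluorescence was read at 540/590 nm against Rose Bengal sodium as reference.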

[7] = qHTS assay to test for compound auto fluorescence at 535 nm (green) in HepG2 cells (AID 720675)
[8] = qHTS assay to test for compound auto fluorescence at 460 nm (blue) in HEK293 cells (AID 720678)
How it was run: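 Intrinsic compound fluorescence is recorded in live HEK293 cultures after overnight incubation at 37C, 5% CO2, using excitation 405 nm and emission 460 nm. Values are referenced to triamterene.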

[9] = qHTS assay to test for compound auto fluorescence at 590 nm (red) in HEK293 cells (AID 720679)
How it was run: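 Red autofluorescence, HEK293 cells: 2,000 cells/well; attach 4-5 hr 37C; add 23 nL cpd or DMSO; incubate o/n 37C 5% CO2; read Ex540/Em590; Rose Bengal sodium reference.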

[10] = qHTS assay to test for compound auto fluorescence at 535 nm (green) in HEK293 cells (AID 720680)
[11] = qHTS assay to test for compound auto fluorescence at 460 nm (blue) in HEK293 cell free culture (AID 720681)
How it was run: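 Compounds were added to cell-free DMEM with 10% FBS and fluorescence read directly. The blue channel used 405 nm excitation and 460 nm emission, with triamterene as the reference fluorophore.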

[12] = qHTS assay to test for compound auto fluorescence at 535 nm (green) in HEK293 cell free culture (AID 720682)
How it was run: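 Intrinsic compound fluorescence is measured in culture medium containing 10% FBS, with excitation at 485 nm and detection at 535 nm, referenced to fluorescein.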

[13] = qHTS assay to test for compound auto fluorescence at 590 nm (red) in HEK293 cell free culture (AID 720683)
How it was run: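 Cell-free wells of DMEM with 10% FBS received compound, and intrinsic fluorescence was read at excitation/emission 540/590 nm. Values expressed as equivalence to Rose Bengal sodium.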

[14] = qHTS assay to test for compound auto fluorescence at 590 nm (red) in HepG2 cell free culture (AID 720684)
How it was run: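 Rose Bengal sodium served as the reference for red signal. Test compounds were dispensed into serum-containing MEM (10% FBS) without cells, and plates were read at 540/590 nm.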

[15] = qHTS assay to test for compound auto fluorescence at 460 nm (blue) in HepG2 cell free culture (AID 720685)
How it was run: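 Cell-free plates of MEM plus 10% FBS received 23 nL compound or DMSO vehicle; blue-channel (405/460 nm) intensity scored against triamterene as reference fluorophore.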

[16] = qHTS assay to test for compound auto fluorescence at 535 nm (green) in HepG2 cell free culture (AID 720686)
[17] = qHTS assay to test for compound auto fluorescence at 460 nm (blue) in HepG2 cells (AID 720687)
How it was run: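 HepG2 cells in MEM with 10% FBS, attached overnight at 37 C, were exposed to compound or DMSO for 1 hr at 37 C, 5% CO2. Blue fluorescence was read at 405/460 nm, with triamterene as reference fluorophore.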

[18] = molecular target: Glucocorticoid receptor (Homo sapiens) (UniProt P04150); test: qHTS assay to identify small molecule agonists of the glucocorticoid receptor (GR) signaling pathway (AID 720691; active = well fitted activation curve with a large enough effect in the signal ratio in the repeat runs, not every such curve was filed as active; the % refers to the signal ratio)
How it was run: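 A HeLa cervical cancer line expressing GR and a glucocorticoid response element-driven beta-lactamase gene is treated with compounds for 18 h; LiveBLAzer B/G FRET substrate is then applied and fluorescence read.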

[19] = molecular target: Glucocorticoid receptor (Homo sapiens) (UniProt P04150); test: qHTS assay to identify small molecule antagonists of the glucocorticoid receptor (GR) signaling pathway (AID 720692; active = well fitted inhibition curve with a large enough effect in the signal ratio in the repeat runs, not every such curve was filed as active; the % refers to the signal ratio; note: potency is the fitted concentration of half-maximal effect)
How it was run: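 GRE-bla HeLa line, dex-stimulated (5 nM final). Compound exposure 18 h, 37 C. Beta-lactamase FRET read after 2 h RT substrate.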

[20] = qHTS assay for small molecule agonists of the p53 signaling pathway (AID 651631; calls by dose curve; note: nearly all actives have a fitted effect of over 15% in size; note: potency is the fitted concentration of half-maximal effect)
How it was run: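 Fluorescence intensity from cleaved LiveBLAzer B/G substrate (2 h, room temperature) served as the signal. Beforehand, HCT-116 reporter cells bearing p53 response elements were treated 16 h at 37 °C with DMSO-dissolved compounds.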

Measured: Potency

Chain of Glucocorticoid receptor (Homo sapiens) (P04150 whole entry, looked up): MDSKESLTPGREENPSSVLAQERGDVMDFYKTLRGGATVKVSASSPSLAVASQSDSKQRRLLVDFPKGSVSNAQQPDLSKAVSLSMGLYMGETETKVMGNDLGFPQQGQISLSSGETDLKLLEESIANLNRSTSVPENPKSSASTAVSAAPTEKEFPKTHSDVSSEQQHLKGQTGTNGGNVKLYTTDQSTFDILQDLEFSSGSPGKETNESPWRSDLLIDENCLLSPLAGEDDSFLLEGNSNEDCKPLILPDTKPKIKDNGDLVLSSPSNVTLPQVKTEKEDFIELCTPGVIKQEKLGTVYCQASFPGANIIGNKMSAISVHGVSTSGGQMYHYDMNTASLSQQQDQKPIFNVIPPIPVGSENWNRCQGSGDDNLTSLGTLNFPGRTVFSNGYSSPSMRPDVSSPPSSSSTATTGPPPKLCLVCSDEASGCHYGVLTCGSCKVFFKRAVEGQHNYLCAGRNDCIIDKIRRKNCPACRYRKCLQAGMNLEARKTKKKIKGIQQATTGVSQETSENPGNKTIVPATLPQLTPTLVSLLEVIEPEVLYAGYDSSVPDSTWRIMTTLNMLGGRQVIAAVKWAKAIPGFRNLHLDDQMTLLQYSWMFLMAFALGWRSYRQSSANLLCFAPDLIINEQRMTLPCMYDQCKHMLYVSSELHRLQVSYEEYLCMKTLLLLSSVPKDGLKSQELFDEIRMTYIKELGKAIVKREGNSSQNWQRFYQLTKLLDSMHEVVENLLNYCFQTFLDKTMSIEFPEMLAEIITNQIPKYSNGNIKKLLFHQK

CCNCC
not listed: [20]
inactive: all other assays above

O=C(O)CF
not listed: [18] | [19] | [20]
inactive: all other assays above

Cc1cc(Cl)ccc1N=CN(C)C
not listed: [17] | [18] | [19] | [20]
inactive: all other assays above

c1ccc2c(c1)Nc1ccccc1S2
active: [4] 29.8 µM | [5] 7.5 µM and 4.33 µM
not listed: [12] | [18] | [19]
inactive: all other assays above

CCC/C=N/O
not listed: [17]
inactive: all other assays above

Clc1cccc(C(Cl)(Cl)Cl)n1
not listed: [5] | [15] | [17] | [18] | [19]
inactive: all other assays above

C[C@]12CC[C@H]3[C@@H](CCC4=CC(=O)CC[C@@H]43)[C@@H]1CC[C@@H]2O
active: [19] 3.01 µM and 4.25 µM and 6.85 µM
not listed: [15] | [18]
inactive: all other assays above

O=C1Nc2ccc(Cl)cc2C(c2ccccc2)=NC1O (stereo not given)
not listed: [5] | [18] | [19]
inactive: all other assays above

CC1(C)C(C(=O)OC(C#N)c2cccc(Oc3ccccc3)c2)C1(C)C (stereo not given)
active: [4] 54.4 µM | [5] 30.9 µM
not listed: [15] | [18] | [19]
inactive: all other assays above

COc1ccc(CO)cc1
not listed: [1] | [17]
inactive: all other assays above

CN(C)P(=O)(N(C)C)N(C)C
not listed: [12] | [17] | [18] | [19]
inactive: all other assays above

C[N+](C)(C)CC(=O)[O-]
not listed: [18] | [19] | [20]
inactive: all other assays above

N#CC(c1ccccc1)c1ccccc1
active: [5] 7.69 µM
not listed: [12]
inactive: all other assays above

N#Cc1c(Cl)c(Cl)c(Cl)c(C#N)c1Cl
active: [20] 21.3 µM and 30.6 µM | [1] 424 nM and 864 nM | [2] 6.73 µM and 9.69 µM | [3] 30 µM and 8.63 µM | [4] 19 µM and 21.7 µM | [5] 3.37 µM and 27.3 µM
not listed: [17] | [18] | [19]
inactive: all other assays above

Cc1cccc(N=Nc2ccc(N(C)C)cc2)c1
active: [1] 986 nM and 1.93 µM | [3] 35 µM and 27.3 µM | [4] 19.7 µM and 21.7 µM | [5] 24.8 µM and 27.3 µM
not listed: [19] | [20]
inactive: all other assays above
